Source: PubChem
HP1b binding inh: blocks HP1-beta chromodomain binding to methylated histone tails; actives 0.56% (n = 390,000); Potency, µM (top dose mostly 114 µM), hits mostly inhibitors; P83916; AlphaScreen HP1-beta / biotin-H3K9me3 peptide binding; note: nearly all actives have a fitted effect of over 70% in size
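Compound inhibition of the preformed complex between 50 nM HP1-beta and 50 nM biotinylated H3K9me3 peptide was read by AlphaScreen. Buffer was PBS pH 7.4 with 0.01% Tween-20. Incubations ran 30 min at room temperature, with 10 ug/mL donor/acceptor beads.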
TDP1 inh: blocks human tyrosyl-DNA phosphodiesterase 1 | Q9NUW8 | recombinant TDP1, AlphaScreen DNA substrate cleavage | Potency, µM (top dose mostly 130 µM), most hits filed as inhibitors | actives 0.28% (n = 350,000) | AID 485290; note: nearly all actives have a fitted effect of over 40% in size
Target sequence (Q9NUW8 whole entry, looked up): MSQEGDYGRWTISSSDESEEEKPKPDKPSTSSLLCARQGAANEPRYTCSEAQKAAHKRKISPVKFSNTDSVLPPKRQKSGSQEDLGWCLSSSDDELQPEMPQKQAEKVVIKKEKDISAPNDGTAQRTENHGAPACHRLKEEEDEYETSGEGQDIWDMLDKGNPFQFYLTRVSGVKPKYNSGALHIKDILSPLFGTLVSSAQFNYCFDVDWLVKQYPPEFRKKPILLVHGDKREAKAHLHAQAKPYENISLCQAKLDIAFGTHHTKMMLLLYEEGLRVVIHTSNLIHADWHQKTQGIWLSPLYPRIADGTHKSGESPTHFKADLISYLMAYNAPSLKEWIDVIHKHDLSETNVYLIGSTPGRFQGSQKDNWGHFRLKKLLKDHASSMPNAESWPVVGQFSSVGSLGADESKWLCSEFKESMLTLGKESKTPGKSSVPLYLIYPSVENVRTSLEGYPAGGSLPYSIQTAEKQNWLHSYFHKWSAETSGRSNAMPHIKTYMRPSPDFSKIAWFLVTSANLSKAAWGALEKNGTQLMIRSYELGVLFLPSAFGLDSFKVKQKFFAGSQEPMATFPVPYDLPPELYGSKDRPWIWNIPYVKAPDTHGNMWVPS
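E. coli-derived human Tdp1, 1 nM final. Cpd preinc 15 min RT; substrate 15 nM final, 5 min RT; AS bead mix 10 ug/ml final, 10 min RT. Signal loss = tyrosine-FITC cleavage. No-enzyme wells = max signal.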
Six1-Eya2 blk: blocks human Six1 binding to Eya2 | Q15475+O00167 | AlphaScreen GST-Six1/His-Eya2 binding, biochemical; active compounds read low | activity change, % (test concentration not listed) | actives 0.56% (n = 360,000); in the data active = activity change below about -65%; inconclusive = mostly about -30% to -63%
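Homogeneous AlphaScreen proximity assay pairing GST-Six1 with His-tagged Eya2 (added as 5X mix: 250 nM and 500 nM) in 50 mM Tris pH 8.0, 300 mM NaCl, 1 mM TCEP. Glutathione donor and nickel acceptor beads; 1 h, 37 °C, dark.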
BAZ2B block: blocks human BAZ2B. AID 504333. Q9UIF8. AlphaScreen BAZ2B-H3K14Ac peptide displacement. Potency, µM (series often up to 114 µM), hits mostly inhibitors. actives 4.4% (n = 360,000); note: nearly all actives have a fitted effect of over 60% in size
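Multi-concentration screen (max 110 uM) measuring displacement of acetylated histone H3 peptide from BAZ2B by AlphaScreen, using 50 nM protein, 50 nM peptide and 10 ug/mL streptavidin donor plus Ni-chelate acceptor beads.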
CtBP-E1A inh: CtBP/E1A binding inhibition | AlphaScreen GST-E1A/His-CtBP binding, 1536-well; active compounds read low | activity change, % (no concentration beside the values) | actives 0.49% (n = 340,000) | AID 651724; in the data active = activity change below about -65%; inconclusive = mostly about -30% to -63%
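AlphaScreen with 125 nM GST-E1A and 125 nM His-CtBP (5X stocks) in Tris pH 8.0, 300 mM NaCl, BSA, Tween 20, TCEP. Compounds preincubated 2 h at 37 deg C, then glutathione donor/nickel acceptor beads added for 1 h at 37 deg C in dark.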
JMJD2A Tudor inh: blocks the human JMJD2A Tudor domain; actives 4.4% (n = 390,000); AID 504339; Potency, µM (top dose mostly 114 µM), most hits filed as inhibitors; O75164; AlphaScreen JMJD2A-Tudor / H3K4me3 peptide binding; note: nearly all actives have a fitted effect of over 50% in size
Numbers stand for hits; [ ] = remark or other dose. Compounds with a hit are over-represented: about 5.3% of the library has one in this group of screens. Unless noted, calls come from the whole dose curve; as a rule, active = well fitted inhibition curve with a large enough effect; inconclusive = small, poorly fitted or top-dose-only effect; inactive = no such curve, though single readings can be large or run the other way.

Screening CCOC(=O)C1CCN(S(=O)(=O)c2ccc(CC)cc2)CC1 returned HP1b binding inh inactive, TDP1 inh inactive, Six1-Eya2 blk inactive, BAZ2B block inactive, CtBP-E1A inh inactive and JMJD2A Tudor inh 39.8µM.
For COc1ccc(CCC(=O)O)c(O)c1 the results were HP1b binding inh inactive, Six1-Eya2 blk inactive, BAZ2B block inconclusive, CtBP-E1A inh inactive and JMJD2A Tudor inh inactive.
CC12CCC(C(=O)N(CCCN3CCN(Cc4ccccc4)CC3)C1=O)C2(C)C (stereo unspecified) was read as HP1b binding inh inactive, TDP1 inh inactive, Six1-Eya2 blk inactive, BAZ2B block 50µM, CtBP-E1A inh inactive and JMJD2A Tudor inh inconclusive.
`Cc1ccc(-n2c(-c3ccco3)n[nH]c2=S)cc1` gave HP1b binding inh inactive, TDP1 inh inactive, Six1-Eya2 blk inactive, BAZ2B block inactive, CtBP-E1A inh inactive and JMJD2A Tudor inh 22µM.
O=S(=O)(CCc1ccccc1)c1nnnn1-c1ccccc1 was read as TDP1 inh inactive.
For Cc1ccc(NC(=O)Cn2c(=O)n(CCC(C)C)c(=O)c3cccnc32)cc1C the results were HP1b binding inh inactive, TDP1 inh inactive, BAZ2B block inactive and JMJD2A Tudor inh inactive.
Cc1ccc(Nc2c(-c3cccnc3)nc3ccc(C)cn23)cc1 was read as HP1b binding inh inactive, TDP1 inh inactive[12.3 µM], BAZ2B block inactive and JMJD2A Tudor inh inactive.
For COc1ccc(S(=O)(=O)/N=C2\C=C(Nc3ccc(O)cc3)C(=O)c3ccccc32)cc1 the results were HP1b binding inh 10µM, TDP1 inh inactive, Six1-Eya2 blk inconclusive, BAZ2B block 8.91µM, CtBP-E1A inh -87.5 and JMJD2A Tudor inh 5.62µM.
Screening Cc1ccc2c(CC(=O)Nc3ccc(S(=O)(=O)N4CCCCC4)cc3)coc2c1C returned HP1b binding inh inactive, TDP1 inh inactive, BAZ2B block inconclusive and JMJD2A Tudor inh inactive.
`O=C(CCn1c2c(c3ccccc31)CCCC2)NNC(=O)c1ccccc1[N+](=O)[O-]` gave HP1b binding inh inactive, TDP1 inh inactive, Six1-Eya2 blk inactive, BAZ2B block inactive, CtBP-E1A inh inactive and JMJD2A Tudor inh inactive.
`NC(=S)NNc1ccnc2cc(Cl)ccc12` gave HP1b binding inh inconclusive, TDP1 inh inactive, Six1-Eya2 blk inactive, BAZ2B block 50.1µM, CtBP-E1A inh inactive and JMJD2A Tudor inh 44.7µM.
For COC(=O)C1(C(=O)OC)C/C=C\Cc2ccccc2[C@@H]1C[N+](=O)[O-] the results were TDP1 inh inactive.
Screening COc1cc(C(=O)N2CCN(C(=O)Cc3ccccc3)CC2)cc(OC)c1OC returned HP1b binding inh inactive, TDP1 inh inactive, Six1-Eya2 blk inactive, BAZ2B block inactive, CtBP-E1A inh inactive and JMJD2A Tudor inh inactive.
Screening COCCCn1c(=N)c(C(=O)NC2CCCCC2)cc2c(=O)n3cc(C)ccc3nc21 returned HP1b binding inh inactive, BAZ2B block inactive and JMJD2A Tudor inh inactive.
Screening S=c1[nH]nc(-c2cccc(Cl)c2)n1/N=C/c1ccco1 returned HP1b binding inh inactive, TDP1 inh inactive, Six1-Eya2 blk inactive, BAZ2B block inactive, CtBP-E1A inh inactive and JMJD2A Tudor inh 32µM.
For O=[N+]([O-])c1cc(S(=O)(=O)Nc2ccccc2)ccc1Nc1ccccc1 the results were HP1b binding inh inconclusive, Six1-Eya2 blk inactive, CtBP-E1A inh inconclusive and JMJD2A Tudor inh 22.4µM.
CC1(C)Cc2cccc(OCC(=O)NCCOc3ccccc3)c2O1 was read as HP1b binding inh inactive, TDP1 inh inactive, Six1-Eya2 blk inactive, BAZ2B block inactive, CtBP-E1A inh inactive and JMJD2A Tudor inh 20µM.
`CCC1CN(C(=O)N2CCC(C(=O)Nc3ccccc3F)CC2)c2ccccc2O1` (stereo unspecified) gave HP1b binding inh inactive, TDP1 inh inactive, Six1-Eya2 blk inactive, BAZ2B block inactive, CtBP-E1A inh inactive and JMJD2A Tudor inh inactive.
For CCOC(=O)N/N=C1/C[C@@H](O)[C@@H](O)[C@@H]2[C@@H]3C(=O)N(Cc4ccc5c(c4)OCO5)C(=O)[C@H]3CC[C@H]12 the results were TDP1 inh inactive[21 µM].
